High-throughput results from PubChem.
Cdc25B block: inhibitors of Cdc25B phosphatase catalytic domain, primary screen, biochemical, OMFP fluorescence | inhibition, %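 (compounds tested at 10 µM final in the well)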 | recombinant Cdc25B, OMFP fluorescence Ex485/Em525 | M-phase inducer phosphatase 2 (Homo sapiens), P30305 | 0.1% of 65,000 active; in the data active means inhibition above about 50%
MKP-1 inh: MKP-1 phosphatase inhibitors, primary screen, biochemical, in vitro. recombinant MKP-1, OMFP hydrolysis fluorescence. inhibition, %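 (compounds tested at a single concentration somewhere between 10 and 100 µM)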. 0.15% of 65,000 active. AID 374, 2006;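 active means inhibition above about 50%, limit read from the data; inconclusive means inhibition over screen mean plus 3 SD, below that limit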;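 further: 0% = DMSO max control wells and 100% = wells with enzyme stopped by NaOH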
Hsp90 inh: tumor Hsp90 inhibitors, primary screen, cell lysate, fluorescence polarization, NCI-N417 lysate. inhibition, % at 30 µM. Cy3B-geldanamycin FP displacement. AID 429, 2006. 0.35% of 64,000 active. Heat shock protein HSP 90-alpha (Homo sapiens), P07900;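 active means inhibition above 50%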;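 further: 0% = tracer plus lysate wells and 100% = tracer alone without lysate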
MMP13 inh: human MMP13 inhibitors, primary screen, biochemical, FRET peptide cleavage; 0.07% of 65,000 active; MMP-13 fTHP FRET cleavage, Mca fluorescence; inhibition, % at 4 µM; Collagenase 3 (Homo sapiens), P45452;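 active means inhibition above the mean of compound-free control plate wells plus 3 SD, cut at about 14% in these data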;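 further: 0% = DMSO wells and 100% = wells with reference MMP-13 inhibitor after basal subtraction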
M1 ag: M1 muscarinic receptor agonists, primary screen, CHO-M1 cells, Fluo-4 calcium, agonist mode; Muscarinic acetylcholine receptor M1; Fluo-4 calcium fluorescence; active compounds read high; B-score at 10 µM; 3% of 64,000 active; AID 626, 2007;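 active means fluorescence rise, raw or as B-score row- and column-corrected plate score, outside the 99.7% band of its plate's samples, either direction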
M1 antag: antagonists of rat M1 muscarinic receptor; CHO-M1 cells, Fluo-4 calcium, ACh EC80 antagonist mode; active compounds read low; B-score at 10 µM; 3.4% of 64,000 active;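 active means calcium fluorescence response, raw or row-and-column corrected B-score, differing from the plate sample mean either way at a set confidence level, mostly lower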
Target sequence (P08482 whole entry, looked up): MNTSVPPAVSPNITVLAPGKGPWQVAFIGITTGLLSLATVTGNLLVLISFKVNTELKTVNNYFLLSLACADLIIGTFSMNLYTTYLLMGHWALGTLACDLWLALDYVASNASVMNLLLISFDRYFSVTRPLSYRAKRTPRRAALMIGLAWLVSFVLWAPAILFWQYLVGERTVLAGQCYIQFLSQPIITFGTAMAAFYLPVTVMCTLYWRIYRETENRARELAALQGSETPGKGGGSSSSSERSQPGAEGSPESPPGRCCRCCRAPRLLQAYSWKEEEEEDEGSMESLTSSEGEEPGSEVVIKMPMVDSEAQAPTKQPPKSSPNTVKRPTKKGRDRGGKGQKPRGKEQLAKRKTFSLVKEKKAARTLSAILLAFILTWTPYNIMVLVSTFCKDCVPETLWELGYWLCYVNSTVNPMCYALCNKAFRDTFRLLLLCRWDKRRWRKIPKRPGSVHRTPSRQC
M1 agonist conf: rat M1 muscarinic receptor agonists, confirmation, CHO-M1 cells, Fluo-4 calcium, duplicate retest; shares compounds with M1 ag; Fluo-4 calcium fluorescence, agonist mode; actives lie on both sides; fluorescence change (max-min) at 10 µM; 19% of 1,700 active; AID 1488, 2009;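 active means fluorescence change differs from the solvent-only DMSO control mean at a set confidence level in both duplicate runs; inconclusive means differs from solvent-only control mean in just one of two runs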;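 further: an EC20 dose of acetylcholine follows compound addition during the same imaging run; raw fluorescence intensity difference in instrument units with no normalization to controls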
M4 ag counter: agonist activity at rat M4 receptor, confirmation, counter-screen for M1 allosteric modulator project, cell-based, agonist mode; shares compounds with M1 ag; CHO M4/Gqi5 cells, Fluo-4 calcium fluorescence; actives lie on both sides; fluorescence change (max-min) at 10 µM; 9% of 1,700 active; AID 1741, 2009;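 active means fluorescence change differing from the plate's solvent-only control wells at 99.7% confidence in both duplicates, whether higher or lower; inconclusive means differs from solvent controls in only one of two duplicates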
* marks the source's active call; other numbers are inactive results; ? = inconclusive; · = no result shown. Shown are actives, neighbours in structure and some others; about 6.1% of the full set was active somewhere.

SMILES	Cdc25B block	MKP-1 inh	Hsp90 inh	MMP13 inh	M1 ag	M1 antag	M1 agonist conf	M4 ag counter
COc1ccc(C2C(C(=O)c3cccs3)=C(O)C(=O)N2c2nnc(C)s2)cc1OC (configuration not stated)	0	6	-1	8	68*	-1.5	96*	42
CN1CCC(NC(=O)c2cccs2)CC1	6	-4	2	3	6.6*	-0.054	-17	?
C=C(C)CN1CCN(c2c(CCC#N)c(C)c(C#N)c3nc4ccccc4n23)CC1	21	-15	-4	0	5.7*	0.065	7.4	0.77
CCCCCC(=O)Nc1cccc(-c2nc3ncccc3o2)c1	0	37	-4	-57	4*	-1.2	-3	-8.7
COc1ccc(-c2cc(C(F)(F)F)nc(SCCC(=O)Nc3cc(C)on3)n2)cc1	-15	16	-1	-7	1.7	-0.4	·	·
CC(C)(C)c1ccccc1NC(=O)c1ccco1	-10	3	-1	6	0.017	-0.15	·	·
CCN(Cc1ccncc1)C(=O)c1cccs1	-8	3	-4	-2	-0.6	-0.31	·	·
CCOc1ccc(/C=c2\sc3nc(-c4ccco4)nn3c2=O)cc1OCC	26	32	-1	3	105*	0.16	?	47
CN(C)S(=O)(=O)c1cccc(C(=O)OCC(=O)Nc2sccc2C(N)=O)c1	-11	22	-1	3	8.8*	-3.3*	?	-69*
O=C(CSc1nnc2c3cc(F)ccc3nc(-c3ccccc3)n12)N1CCOCC1	2	3	3	1	-0.63	0.14	·	·
N#Cc1nc(COc2ccc(F)cc2)oc1N1CCN(Cc2ccccc2)CC1	-4	-8	-5	5	0.019	0.11	·	·
CCN(CC)c1ccc2cc(NC(=O)CCC(=O)O)c(=O)oc2c1	-3	15	0	-23	289*	-1.6*	1953*	1754*
O=C(CSc1nnnn1C1CC2CCC1C2)Nc1ccnc2ccccc12 (configuration not stated)	-9	14	-5	7	19*	-2.1*	12	-1.3
O=C(CCCCCn1c(=S)[nH]c2cc3c(cc2c1=O)OCO3)N1CCN(C2CCCCC2)CC1	-21	5	-3	4	2.1*	-5.1*	-23	?
CCOC(=O)Cc1csc(NC(=O)CSc2ncnc3c2cnn3-c2ccccc2Cl)n1	-9	4	3	-2	11*	-1.2	2.9	8.3
Cc1c(NC(=O)c2ccc(COc3ccc4ccccc4c3)o2)c(=O)n(-c2ccccc2)n1C	3	27	-4	-4	-2.8*	0.026	-14	-52
Cn1cnnc1SCC(=O)c1ccco1	-11	6	·	1	-0.029	-0.5	·	·
O=C(c1ccccc1C(=O)N1CCN(c2ccccc2)CC1)N1CCN(c2ccccc2)CC1	2	10	-9	8	3.7*	0.26	5.4	-41
O=C(C1CCN(S(=O)(=O)c2cccc3nsnc23)CC1)N1CCN(c2ccccc2F)CC1	-6	28	-4	-6	5.6	0.011	·	·
COc1ccc(C(=O)N2CCc3cc(OC)c(OC)cc3C2)cc1OC	-1	7	-2	-2	-0.2	0.38	·	·
COc1cccc(C(=O)N2CCN(C3CCC(c4ccccc4)CC3)CC2)c1OC (configuration not stated)	-24	28	2	-4	18*	-3.1*	?	-40
